In the library only some 10% were active in any assay of this set; here they are far more common.
CtBP-E1A blk = qHTS Assay for Inhibitors of the CtBP/E1A Interaction | CtBP / adenovirus E1A interaction (AlphaScreen) | AlphaScreen GST-E1A/His-CtBP binding, 1536-well; stronger effect = lower value | activity change, % (test concentration not listed) | hit rate 0.49% among 340,000 | AID 651724, 2012; in the data active means activity change below about -65%; inconclusive means mostly about -30% to -63%; further: on the % scale 0 is the no-effect control and ±100 the full control effect
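GST-E1A and His-tagged CtBP (125 nM each as 5X stock) were preincubated with pin-transferred compound for 2 h at 37 °C in the dark, then glutathione donor and nickel acceptor beads were added for 1 h before AlphaScreen reading.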
BAZ2B inh = qHTS Assay for Inhibitors of BAZ2B | Bromodomain adjacent to zinc finger domain protein 2B (Homo sapiens), Q9UIF8 | AID 504333, 2011 | hit rate 4.4% among 360,000 | Potency, µM (series often up to 114 µM), for the others: at the top dose activity change, negative = inhibition, actives largely listed as inhibitors | AlphaScreen BAZ2B-H3K14Ac peptide displacement; further: potency means the concentration at half of the fitted maximal effect; on the % scale 0 is the no-effect control and ±100 the full control effect; nearly all actives have a fitted effect of over 60% in size
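BAZ2B 50 nM plus b-H3(5-23)K14Ac 50 nM, PBS pH 7.4/0.01% Tween-20, 30 min RT; compound added (max 110 uM), 30 min RT; streptavidin donor/Ni-chelate acceptor beads 10 ug/mL final, 20 min dark; AlphaScreen read.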
HP1b chromo inh = HTS for Inhibitors of HP1-beta Chromodomain Interactions with Methylated Histone Tails. Chromobox protein homolog 1 (Homo sapiens), P83916. AlphaScreen HP1-beta / biotin-H3K9me3 peptide binding. Potency, µM (highest dose often 114 µM), inactives show at the highest dose activity change, negative = inhibition, usual class: inhibitors. hit rate 0.56% among 390,000; further: potency means the concentration at half of the fitted maximal effect; nearly all actives have a fitted effect of over 70% in size
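AlphaScreen: HP1-beta (50 nM) preformed 30 min with biotin-H3(1-18)K9me3 peptide (50 nM) in PBS pH 7.4, 0.01% Tween-20. Compound added for 30 min at RT, then streptavidin donor/nickel chelate acceptor beads (10 ug/mL) for 30 min.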
JMJD2A Tudor = qHTS Assay for Inhibitors of JMJD2A-Tudor Domain; Potency, µM (top dose mostly 114 µM), for inactives: top-dose activity change, negative = inhibition, hits mostly inhibitors; AID 504339, 2011; hit rate 4.4% among 390,000; AlphaScreen JMJD2A-Tudor / H3K4me3 peptide binding; Lysine-specific demethylase 4A (Homo sapiens), O75164; further: potency means the concentration at half of the fitted maximal effect; on the % scale 0 is the no-effect control and ±100 the full control effect; nearly all actives have a fitted effect of over 50% in size
Six1-Eya2 inh = qHTS Assay for Inhibitors of the Six1/Eya2 Interaction. Homeobox protein SIX1 (Homo sapiens) + Protein phosphatase EYA2 (Homo sapiens), …. AlphaScreen GST-Six1/His-Eya2 binding, biochemical; stronger effect = lower value. activity change, % (no concentration beside the values). hit rate 0.56% among 360,000; in the data active means activity change below about -65%; inconclusive means mostly about -30% to -63%; further: on the % scale 0 is the no-effect control and ±100 the full control effect
Target sequence (O00167 whole entry, looked up): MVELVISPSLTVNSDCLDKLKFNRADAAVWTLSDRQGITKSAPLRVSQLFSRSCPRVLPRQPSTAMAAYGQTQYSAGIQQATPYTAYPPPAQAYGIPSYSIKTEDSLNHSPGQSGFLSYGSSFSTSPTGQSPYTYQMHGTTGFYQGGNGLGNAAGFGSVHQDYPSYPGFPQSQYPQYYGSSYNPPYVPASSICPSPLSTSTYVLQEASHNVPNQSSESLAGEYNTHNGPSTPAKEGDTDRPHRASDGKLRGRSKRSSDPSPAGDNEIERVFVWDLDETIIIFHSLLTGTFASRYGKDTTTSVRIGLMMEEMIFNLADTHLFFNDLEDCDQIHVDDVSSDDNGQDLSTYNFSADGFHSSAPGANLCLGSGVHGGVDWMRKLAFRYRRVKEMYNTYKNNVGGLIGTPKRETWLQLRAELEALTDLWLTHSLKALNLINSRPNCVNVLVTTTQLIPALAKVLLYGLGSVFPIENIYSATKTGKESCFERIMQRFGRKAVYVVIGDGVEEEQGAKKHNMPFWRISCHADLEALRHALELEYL
Target sequence (Q15475 whole entry, looked up): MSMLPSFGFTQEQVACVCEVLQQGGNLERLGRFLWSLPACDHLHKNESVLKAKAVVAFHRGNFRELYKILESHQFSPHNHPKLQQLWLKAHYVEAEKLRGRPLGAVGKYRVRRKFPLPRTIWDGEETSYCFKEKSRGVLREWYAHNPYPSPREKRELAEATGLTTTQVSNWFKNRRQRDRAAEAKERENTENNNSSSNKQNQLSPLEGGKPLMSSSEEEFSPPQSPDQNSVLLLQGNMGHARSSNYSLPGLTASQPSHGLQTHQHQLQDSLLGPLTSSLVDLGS
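Homogeneous AlphaScreen proximity assay pairing GST-Six1 with His-tagged Eya2 (added as 5X mix: 250 nM and 500 nM) in 50 mM Tris pH 8.0, 300 mM NaCl, 1 mM TCEP. Glutathione donor and nickel acceptor beads; 1 h, 37 °C, dark.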
G9a inh = qHTS Assay for Inhibitors of Histone Lysine Methyltransferase G9a; hit rate 8.8% among 350,000; Potency, µM (top dose mostly 102 µM), for the others: at the top dose activity, negative = inhibition, actives largely listed as inhibitors; Histone-lysine N-methyltransferase EHMT2 (Homo sapiens), Q96KQ7; G9a H3K9 monomethylation, AlphaScreen, 2 h; further: potency means the concentration at half of the fitted maximal effect; on the % scale 0 is the no-effect control and ±100 the full control effect; nearly all actives have a fitted effect of over 75% in size
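Chemiluminescent proximity detection of H3K9 monomethylation, read after 10 min bead incubation in the dark. Reaction: 20 nM G9a, 500 nM biotin-H3K9 peptide, 20 uM SAM cofactor, 2 h, room temperature, following 15 min enzyme-compound preincubation.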
12-hLO 8HQ R1 = Cuvette-Based Assay for Inhibitors of 12-hLO (12-human lipoxygenase): 8HQ Series - Round 1; shares compounds with BAZ2B inh; purified 12-hLO, cuvette UV 234 nm product formation; Potency, µM, hits mostly inhibitors; hit rate 60% among 35; AID 2163, 2009;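 active means compounds that slowed 12-hLO product formation enough to yield a measured IC50 potency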
JMJD2E inh-1 = Inhibitors of Human Jumonji Domain Containing 2E (JMJD2E): 8HQs - Round 1; shares compounds with BAZ2B inh; JMJD2E demethylase, FDH-coupled NADH fluorescence; Potency, µM (series often up to 57 µM), for inactives: at the top dose activity, negative = inhibition, actives largely listed as inhibitors; hit rate 89% among 130
ME-1 growth = qHTS Assay for Compounds Blocking the Interaction Between CBF-beta and RUNX1 for the Treatment of Acute Myeloid Leukemia: ME-1 cellular proliferation; shares compounds with BAZ2B inh; ME-1 cell proliferation, ATP luminescence, 48 h; Potency, µM (titrated, usually from 56.1 µM), inactives show top-dose activity change, negative = inhibition, usual class: inhibitors; hit rate 20% among 140; AID 504370, 2011
JMJD2E inh-2 = Confirmation qHTS Assay for Inhibitors of Human Jumonji Domain Containing 2E (JMJD2E); shares compounds with JMJD2A Tudor; Recombinant JMJD2E, FDH-coupled NADH fluorescence (FDH is formaldehyde dehydrogenase); Potency, µM (titrated, usually from 56.8 µM), for the others: at the top dose activity change, negative = inhibition, usual class: inhibitors; hit rate 93% among 140
FDH inh = Counterscreen for JMJD2E Inhibitors: qHTS Assay for Inhibitors of Formaldehyde Dehydrogenase (FDH); Potency, µM (series often up to 56.7 µM), inactives show at the top dose activity, negative = inhibition, usual class: inhibitors; hit rate 10% among 140; shares compounds with JMJD2A Tudor; FDH enzyme assay, NADH fluorescence kinetic; AID 2680, 2010
* hit, by the source's call; i = inactive; ? = inconclusive; / = no result given; [ ] = another dose, or the depositor's remark. Unless noted, the call rests on the fitted dose curve; in most records, active means well fitted curve in the direction sought with a large enough effect; inconclusive means small, poorly fitted or top-dose-only effect, or another doubt; inactive means no such curve, though single readings can be large; an effect the other way counts as inactive or inconclusive.

SMILES	CtBP-E1A blk	BAZ2B inh	HP1b chromo inh	JMJD2A Tudor	Six1-Eya2 inh	G9a inh	ME-1 growth	others
CC(C)(C)C(=O)NCc1ccc(C(=O)CN2C(=O)NC3(CCCC3)C2=O)s1	-2.1	11.0%	28.9%	-2.1%	3.6	-41.4%	/
Cc1cc(C(=O)NC2Cc3ccccc3C2)c(C)o1	/	-12.2%	14.8%	-16.9%	0.1	/	-39.0%[25.6 µM]
COc1ccc(OC)c(-c2c3cc(O)c(=O)cc-3oc3cc(O)c(O)cc23)c1	-25.5	2.82µM*	?	1.58µM*	?	6.31µM*	22.4µM*
Cc1ccc(CNC(=O)c2cccn2-c2nnc(N3CCCCC3)s2)cc1	/	-20.4%	23.0%	-26.3%	/	3.2%[59 µM]	/
CCC(=O)NC(c1cccs1)c1cc(Cl)c2cccnc2c1O (configuration not stated)	/	-4.8%	44.9%	-14.4%	-89.2*	-1.7%	/	12-hLO 8HQ R1=1µM*;JMJD2E inh-1=12.6µM*;JMJD2E inh-2=12.6µM*;FDH inh=-18.2%
O=c1cc(N2CCN(c3ccccc3)CC2)[nH]c(=O)n1C1CCCCC1	-2.4	-5.1%	23.4%	-8.6%	4.0	3.2%	/
Cc1c(Cl)cccc1NC(=S)N(CCN(C)C)C(C)c1ccccn1 (configuration not stated)	?	50.1µM*	27.7%	-8.8%	?	-0.6%	-3.4%[25.6 µM]
CC(=O)NC(c1ccco1)c1cc(Cl)c2ccc(N3CCCCC3)nc2c1O (configuration not stated)	/	?	/	/	/	3.98µM*	/	12-hLO 8HQ R1=i;JMJD2E inh-1=20.4µM*
CCn1c(SCC(=O)Nc2nc(-c3ccc(C)cc3)cs2)nnc1-c1ccccc1	0.7	-7.0%	11.8%	-23.0%	-1.8	-19.9%	/
CC(C)(C)c1ccc(OCc2cc(=O)n3c4c(sc3n2)CCCC4)cc1	/	0.4%	18.6%	-10.9%	/	5.4%[59 µM]	/
O=C(O)Cc1sc(-c2ccccc2)nc1-c1ccc(Cl)cc1	-11.1	/	/	/	-6.1	/	/
O=S(=O)(c1ccc2nc(-c3ccco3)c(-c3ccco3)nc2c1)N1CCOCC1	-27.6	50.1µM*	-15.8%	79.4µM*	?	2µM*	-11.0%[25.6 µM]
Oc1ccccc1/C=N/Nc1ncc(Br)cn1	8.4	-33.2%	30.0%	-11.7%	?	12.0%[59 µM]	35.5µM*
CCN(CC)c1nc2c(S(=O)(=O)c3ccc(C)cc3)nnn2c2ccsc12	/	-27.0%	11.1%	-15.4%	/	-31.4%[59 µM]	/
Cc1cccc(N(CC(=O)NCCSCc2ccccc2)S(=O)(=O)c2ccccc2)c1C	/	1.0%	38.1%	-1.0%	/	-24.8%[59 µM]	/
C#CCOCCOCCOCCNc1nc(N2CCN(C(=O)Cn3cc(CC(C)O)nn3)CC2)nc(N2CCN(C(=O)Cn3cc(CC(C)O)nn3)CC2)n1 (configuration not stated)	/	-5.2%	30.4%	-2.1%	-2.9	?	/
COc1ccc(Cl)cc1N/C(N)=N/c1nc(CSc2ccc(C)cc2)cc(=O)[nH]1	4.9	20.1%	8.7%	-24.6%	-1.4	-40.8%[59 µM]	/
O=C(CSc1nc2sc3c(c2c(=O)[nH]1)CCCC3)Nc1ccccc1F	/	-6.0%	12.4%	-21.3%	/	?	/
Cc1ccc(Cl)cc1NC(=O)Nc1cccc(OCc2cc(=O)n3ccccc3n2)c1	/	8.6%	12.0%[57 µM]	-3.6%	/	12.6%[59 µM]	/
Nc1nc(-c2ccccc2)c(N=Nc2ccc(Cl)cc2)s1	?	?	?	?	-24.6	2µM*	1.9%[25.6 µM]
O=c1[nH]cc(I)cc1I	/	3.2%	45.6%	-3.5%	-1.1	-2.4%	-4.9%[25.6 µM]
Cc1ccnc(NC(=S)NC(=O)c2ccco2)c1	7.9	-34.7%	30.9%	-18.5%	-2.0	-12.8%	/
O=C1C(CCC(O)c2ccc(F)cc2)C(c2ccc(O)cc2)N1c1ccc(F)cc1 (configuration not stated)	/	/	/	/	/	-9.2%[2.33 µM]	8.3%
CN(C)CCc1c[nH]c2ccc(CC3COC(=O)N3)cc12 (configuration not stated)	/	/	/	/	/	6.5%[2.33 µM]	-5.6%
COc1ccc(NC(=O)/C(C#N)=C/c2ccc(C)o2)cc1	/	-2.6%	15.1%	-17.6%	/	-3.4%[59 µM]	/
Cc1cccc(N(CC(=O)NCCSc2ccc(Cl)cc2)S(C)(=O)=O)c1C	/	7.2%	43.4%	0.3%	/	-25.4%[59 µM]	/
Cc1ccccc1NC(=S)N(CCN(C)C)C(C)c1ccccn1 (configuration not stated)	-71.9*	?	38.1%	-11.8%	-65.1*	7.8%	-8.8%[25.6 µM]
CCC(=O)NC(c1ccc(C)cc1)c1ccc2cccnc2c1O (configuration not stated)	-89.9*	22.4µM*	50.6%	79.4µM*	-88.7*	19.6%	/	12-hLO 8HQ R1=i;JMJD2E inh-1=12.6µM*;JMJD2E inh-2=12.6µM*;FDH inh=-18.2%

Compound activity: PubChem BioAssay, National Center for Advancing Translational Sciences (NCATS)
